For some assays here: Results with a measured potency or affinity are listed apart.
What was measured:
Set-up in all cases: scale not given: direction of the effect not stated beside the values
[1] = molecular target: Protein translocase subunit SecA (Escherichia coli (strain K12)) (UniProt P10408); assay: Assay to Identify E. coli SecA ATPase Inhibitors; type: functional; conditions: 30 µM
[2] = molecular target: T1, Ubiquitin-activating enzyme e1, putative (Leishmania donovani (strain BPK282A1)) (UniProt E9BSI1); assay: Leishmania donovani Ubiquitin Activating Enzyme (LdE1); type: functional; conditions: 30 µM
T1 sequence (whole entry): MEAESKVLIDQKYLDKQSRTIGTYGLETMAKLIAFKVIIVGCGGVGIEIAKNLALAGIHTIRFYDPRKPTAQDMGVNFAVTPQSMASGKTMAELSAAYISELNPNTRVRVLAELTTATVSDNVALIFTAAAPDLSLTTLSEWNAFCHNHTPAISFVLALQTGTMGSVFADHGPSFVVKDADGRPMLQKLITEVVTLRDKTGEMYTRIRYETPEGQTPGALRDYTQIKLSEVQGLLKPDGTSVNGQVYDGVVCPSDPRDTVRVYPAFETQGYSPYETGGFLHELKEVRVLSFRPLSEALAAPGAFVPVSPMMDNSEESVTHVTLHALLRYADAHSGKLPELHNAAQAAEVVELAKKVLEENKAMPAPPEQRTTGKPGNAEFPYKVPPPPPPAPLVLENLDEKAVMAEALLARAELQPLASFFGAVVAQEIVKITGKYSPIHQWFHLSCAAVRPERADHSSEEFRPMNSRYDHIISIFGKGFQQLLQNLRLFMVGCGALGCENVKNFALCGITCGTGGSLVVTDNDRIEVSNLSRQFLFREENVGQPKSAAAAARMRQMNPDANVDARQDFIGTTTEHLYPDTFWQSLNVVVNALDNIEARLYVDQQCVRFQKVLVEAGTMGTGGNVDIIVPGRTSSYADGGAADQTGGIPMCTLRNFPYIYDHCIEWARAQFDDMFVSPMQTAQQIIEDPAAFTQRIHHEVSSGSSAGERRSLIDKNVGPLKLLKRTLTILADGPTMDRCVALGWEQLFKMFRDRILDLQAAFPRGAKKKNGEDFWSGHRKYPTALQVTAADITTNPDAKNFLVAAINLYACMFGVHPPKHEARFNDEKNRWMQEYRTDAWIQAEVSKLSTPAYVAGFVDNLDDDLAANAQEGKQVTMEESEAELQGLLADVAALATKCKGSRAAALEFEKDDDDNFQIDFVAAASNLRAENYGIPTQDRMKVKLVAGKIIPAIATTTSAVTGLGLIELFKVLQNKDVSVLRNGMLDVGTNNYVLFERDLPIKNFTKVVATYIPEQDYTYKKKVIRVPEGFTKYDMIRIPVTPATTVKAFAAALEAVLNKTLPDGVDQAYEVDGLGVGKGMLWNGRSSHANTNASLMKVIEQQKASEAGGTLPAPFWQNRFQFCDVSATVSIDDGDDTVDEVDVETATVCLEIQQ

[3] = molecular target: AMP-activated protein kinase, AMPK (Homo sapiens) (UniProt P54646+O43741+P54619+Q9UGJ0+Q9Y478+Q13131+Q9UGI9); assay: AMP-dependent Kinase enzyme assay. An in vitro enzyme assay that detects ADP turnover that is directly proportional to AMPK activity. This uses naive AMPK that is activated during the assay with MK-8722; type: functional; conditions: 30 µM
[4] = molecular target: Sialic acid-binding Ig-like lectin 9 (Homo sapiens) (UniProt Q9Y336); assay: Hs-Siglec9 ALPHAscreen SOP 20170721; conditions: 10 µM
Sequence of Sialic acid-binding Ig-like lectin 9 (Homo sapiens) (Q9Y336 whole entry): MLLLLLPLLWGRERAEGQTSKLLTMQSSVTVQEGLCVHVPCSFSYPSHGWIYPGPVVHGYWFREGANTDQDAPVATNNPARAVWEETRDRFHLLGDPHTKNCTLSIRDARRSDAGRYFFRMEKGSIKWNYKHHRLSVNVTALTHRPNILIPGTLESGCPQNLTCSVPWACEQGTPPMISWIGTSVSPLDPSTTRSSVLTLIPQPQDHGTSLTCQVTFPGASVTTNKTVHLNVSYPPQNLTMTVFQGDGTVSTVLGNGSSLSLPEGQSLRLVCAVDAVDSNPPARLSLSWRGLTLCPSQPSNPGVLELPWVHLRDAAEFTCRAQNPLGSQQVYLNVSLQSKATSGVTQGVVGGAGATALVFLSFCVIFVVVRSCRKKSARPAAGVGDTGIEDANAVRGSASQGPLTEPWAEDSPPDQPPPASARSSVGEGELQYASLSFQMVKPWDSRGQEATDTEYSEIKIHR

Trypanosoma cruzi = assay: Trypanosoma cruzi phosphomannomutase and mannose-1-phosphate guanylyltransferase assay; type: functional; conditions: 10 µM
[5] = molecular target: T2, Arginase-2, mitochondrial (Homo sapiens) (UniProt P78540); assay: in vitro enzyme assay to detect the production of urea directly proportional to the activity of Arginase II; type: functional; conditions: 33.3 µM; also: in the data most compounds retested in dose-response had high values
T2 sequence (whole entry): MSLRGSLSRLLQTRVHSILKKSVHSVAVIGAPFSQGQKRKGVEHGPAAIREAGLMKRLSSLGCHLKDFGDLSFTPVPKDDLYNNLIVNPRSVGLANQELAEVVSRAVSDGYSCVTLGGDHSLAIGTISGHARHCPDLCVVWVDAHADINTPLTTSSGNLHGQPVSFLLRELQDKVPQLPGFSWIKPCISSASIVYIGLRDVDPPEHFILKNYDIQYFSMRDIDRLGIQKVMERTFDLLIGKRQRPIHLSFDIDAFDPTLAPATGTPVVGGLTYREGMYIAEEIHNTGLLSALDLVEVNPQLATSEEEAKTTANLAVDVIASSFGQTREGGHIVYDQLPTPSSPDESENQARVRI

[6] = molecular target: T3, Proteasome subunit beta (Trypanosoma cruzi) (UniProt O96673); assay: Trypanosoma cruzi proteasome chymotrypsin-like activity (TcProtChymo) assay.; also: in the data most compounds retested in dose-response had high values; type: functional; conditions: 9.37 µM
T3 sequence (whole entry): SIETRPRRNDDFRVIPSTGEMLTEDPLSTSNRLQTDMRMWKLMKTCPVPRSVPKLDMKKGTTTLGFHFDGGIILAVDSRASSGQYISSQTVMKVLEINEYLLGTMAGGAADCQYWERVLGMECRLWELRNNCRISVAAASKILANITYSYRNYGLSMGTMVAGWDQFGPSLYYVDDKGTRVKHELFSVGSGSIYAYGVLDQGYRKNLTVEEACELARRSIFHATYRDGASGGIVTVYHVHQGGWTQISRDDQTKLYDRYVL

Homo sapiens = species on record: Homo sapiens; assay: To identify inhibition of the IFN signalling (Jak-Stat) pathway via expression of an eGFP reporter gene under the control of an IFN-stimulated response element (ISRE) containing MxA promoter.; type: functional; conditions: 30 µM
[7] = molecular target: T4, Tyrosyl-tRNA synthetase, putative (Trypanosoma cruzi (strain CL Brener)) (UniProt Q4DSP6); assay: Trypanosoma cruzi tyrosyl tRNA synthetase (TcYRS) _High Tyrosine SOP; type: functional; conditions: 30 µM; also: in the data most compounds retested in dose-response had high values
T4 sequence (whole entry): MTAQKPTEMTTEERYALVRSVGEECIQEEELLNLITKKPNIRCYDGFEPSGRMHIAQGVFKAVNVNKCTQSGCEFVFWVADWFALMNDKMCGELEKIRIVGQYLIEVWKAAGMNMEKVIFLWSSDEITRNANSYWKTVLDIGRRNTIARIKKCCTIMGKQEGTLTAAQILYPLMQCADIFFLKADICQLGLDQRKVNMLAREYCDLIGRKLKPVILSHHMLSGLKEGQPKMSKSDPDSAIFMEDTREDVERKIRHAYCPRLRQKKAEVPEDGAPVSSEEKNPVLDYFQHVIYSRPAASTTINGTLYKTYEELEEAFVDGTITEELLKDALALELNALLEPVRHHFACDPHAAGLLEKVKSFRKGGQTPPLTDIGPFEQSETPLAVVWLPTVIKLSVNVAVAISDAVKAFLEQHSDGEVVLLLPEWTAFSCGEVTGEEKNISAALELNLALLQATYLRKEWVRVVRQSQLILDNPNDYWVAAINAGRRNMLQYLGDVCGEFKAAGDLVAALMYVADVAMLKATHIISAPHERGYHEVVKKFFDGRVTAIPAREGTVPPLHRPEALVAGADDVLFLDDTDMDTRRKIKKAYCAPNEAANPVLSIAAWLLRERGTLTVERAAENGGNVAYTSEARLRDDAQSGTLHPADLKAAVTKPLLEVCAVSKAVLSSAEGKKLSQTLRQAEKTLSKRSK

[8] = molecular target: T4, Tyrosyl-tRNA synthetase, putative (Trypanosoma cruzi (strain CL Brener)); assay: Trypanosoma cruzi tyrosyl tRNA synthetase (TcYRS) SOP; type: functional; conditions: 30 µM
[9] = molecular target: Chromo domain-containing protein 1 (Saccharomyces cerevisiae (strain ATCC 204508 / S288c) (Baker's yeast)) (UniProt P32657); assay: ScCHD-1 Enzyme Inhibition Assay; type: functional; conditions: 30 µM; also: in the data most compounds retested in dose-response had high values
Sequence of Chromo domain-containing protein 1 (Saccharomyces cerevisiae (strain ATCC 204508 / S288c) (Baker's yeast)) (P32657 whole entry, the tested form may be a part): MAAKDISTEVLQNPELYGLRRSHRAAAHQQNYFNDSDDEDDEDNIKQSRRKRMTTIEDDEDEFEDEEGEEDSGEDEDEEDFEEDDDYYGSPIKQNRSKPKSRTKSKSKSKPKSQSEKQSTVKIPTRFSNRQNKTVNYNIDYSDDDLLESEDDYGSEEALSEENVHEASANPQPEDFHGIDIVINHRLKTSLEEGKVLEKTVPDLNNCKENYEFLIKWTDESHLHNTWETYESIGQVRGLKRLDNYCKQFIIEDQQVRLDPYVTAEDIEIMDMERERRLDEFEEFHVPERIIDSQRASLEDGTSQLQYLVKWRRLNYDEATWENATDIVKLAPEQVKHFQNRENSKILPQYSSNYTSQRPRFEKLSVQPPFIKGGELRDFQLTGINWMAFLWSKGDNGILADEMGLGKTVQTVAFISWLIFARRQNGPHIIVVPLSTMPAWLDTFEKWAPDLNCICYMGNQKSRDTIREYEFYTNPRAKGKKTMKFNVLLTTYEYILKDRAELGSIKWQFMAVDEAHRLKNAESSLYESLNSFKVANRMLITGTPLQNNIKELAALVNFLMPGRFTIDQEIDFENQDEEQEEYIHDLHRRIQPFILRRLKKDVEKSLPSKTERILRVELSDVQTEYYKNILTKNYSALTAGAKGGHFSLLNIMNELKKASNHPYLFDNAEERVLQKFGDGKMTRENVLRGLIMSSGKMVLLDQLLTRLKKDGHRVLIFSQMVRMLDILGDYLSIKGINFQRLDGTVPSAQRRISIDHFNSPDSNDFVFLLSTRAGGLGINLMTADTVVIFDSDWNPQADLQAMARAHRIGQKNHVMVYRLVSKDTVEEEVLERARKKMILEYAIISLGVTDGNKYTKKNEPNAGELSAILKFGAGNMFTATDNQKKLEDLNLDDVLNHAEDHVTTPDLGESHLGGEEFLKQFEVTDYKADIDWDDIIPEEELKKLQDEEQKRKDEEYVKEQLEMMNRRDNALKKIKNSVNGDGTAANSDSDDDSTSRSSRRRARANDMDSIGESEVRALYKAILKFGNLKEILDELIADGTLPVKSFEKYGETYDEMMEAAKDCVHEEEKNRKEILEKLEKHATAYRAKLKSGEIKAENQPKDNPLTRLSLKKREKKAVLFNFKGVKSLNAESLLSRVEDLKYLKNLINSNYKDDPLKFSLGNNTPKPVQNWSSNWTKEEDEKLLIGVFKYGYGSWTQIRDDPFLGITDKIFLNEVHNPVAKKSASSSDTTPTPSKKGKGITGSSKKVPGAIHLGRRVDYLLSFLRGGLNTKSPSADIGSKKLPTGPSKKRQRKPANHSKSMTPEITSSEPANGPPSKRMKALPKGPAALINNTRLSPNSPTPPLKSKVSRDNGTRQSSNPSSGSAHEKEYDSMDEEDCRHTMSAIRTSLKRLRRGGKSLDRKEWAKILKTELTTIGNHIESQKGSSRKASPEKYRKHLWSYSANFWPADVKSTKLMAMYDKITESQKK

Sequence of Protein translocase subunit SecA (Escherichia coli (strain K12)) (P10408 whole entry): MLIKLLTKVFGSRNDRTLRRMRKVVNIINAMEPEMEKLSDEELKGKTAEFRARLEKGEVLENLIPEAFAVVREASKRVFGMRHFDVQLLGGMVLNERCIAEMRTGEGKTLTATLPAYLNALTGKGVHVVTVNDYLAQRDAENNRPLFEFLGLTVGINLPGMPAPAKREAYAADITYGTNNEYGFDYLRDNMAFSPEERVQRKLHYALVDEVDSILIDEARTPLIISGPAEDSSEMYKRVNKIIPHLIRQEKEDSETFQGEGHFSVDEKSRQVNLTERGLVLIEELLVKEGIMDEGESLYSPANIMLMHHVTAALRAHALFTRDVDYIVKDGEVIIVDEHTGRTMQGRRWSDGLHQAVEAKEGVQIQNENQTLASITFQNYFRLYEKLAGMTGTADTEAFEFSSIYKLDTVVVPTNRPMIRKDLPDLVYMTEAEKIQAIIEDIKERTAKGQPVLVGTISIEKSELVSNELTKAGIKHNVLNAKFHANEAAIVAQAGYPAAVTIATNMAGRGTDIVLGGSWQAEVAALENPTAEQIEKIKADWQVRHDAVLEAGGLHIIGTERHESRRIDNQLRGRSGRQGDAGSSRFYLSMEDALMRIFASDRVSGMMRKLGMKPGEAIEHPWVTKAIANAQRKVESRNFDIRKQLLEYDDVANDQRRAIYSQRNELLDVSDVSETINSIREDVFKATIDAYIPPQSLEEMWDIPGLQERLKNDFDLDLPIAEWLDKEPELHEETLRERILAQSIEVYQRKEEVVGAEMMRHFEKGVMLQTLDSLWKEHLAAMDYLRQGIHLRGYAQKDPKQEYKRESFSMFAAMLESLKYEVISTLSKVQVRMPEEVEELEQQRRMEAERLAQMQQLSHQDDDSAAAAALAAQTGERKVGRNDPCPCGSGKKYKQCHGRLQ

SMILES | Percent Effect [1] | Percent Effect [2] | Percent Effect [3] | Percent Effect [4] | Percent Effect (Trypanosoma cruzi) | Percent Effect [5] | Percent Effect [6] | Percent Effect (Homo sapiens) | Percent Effect [7] | Percent Effect [8] | Percent Effect [9]
Cc1cnn(CCC(=O)N2CCN(c3nc(C)cs3)CC2)c1 | -5.41% | 17.7% | -10.1% | 9.63% | 5.76% | -2.66% | 11.6% | 1.73% | 4.43% | 24.1% | -8.6%
CC(=O)N1CCC2(CCCN(C(=O)c3ccccc3)C2)C1 (configuration not stated) | -2.42% | 0% | 11% | -1.1% | -1.57% | 3.03% | 1.85% | -0.0486% | 2.13% | 1.28% | 5.13%
O=C1O[C@@H]2CN(Cc3ccccc3)C[C@@H]2N1CCCN1CCOCC1 | -6.39% | 2.67% | -0.894% | 2% | -3.8% | -0.521% | 15.2% | 20% | 4.92% | 11.1% | -5.71%
CNC(=O)[C@H]1C[C@@H]2CN(C(=O)Nc3ccc(F)cc3)C[C@H]1O2 | -1.87% | 13% | 7.85% | 4.28% | 1.28% | 9.68% | 9.05% | 18.3% | 7.41% | 16.7% | -7.08%
Cc1nc(C)c(CC(=O)Nc2ncc(C)s2)c(=O)[nH]1 | -0.904% | 13.2% | -1.41% | 14.1% | 1.5% | -1.53% | -2.51% | -6.67% | 5.39% | 17.1% | -5.26%
CCC(C)N(C)S(=O)(=O)c1ccc(CCNC(C)=O)s1 (configuration not stated) | -1.87% | -4.17% | -4.26% | -5.04% | -2.62% | 0.442% | 8.77% | 10.4% | -3.16% | -5.13% | 5.31%
O=C(CS(=O)(=O)c1ccccc1Cl)NC1CCCCNC1=O (configuration not stated) | -6.72% | 13% | -4.35% | 4.43% | 2.43% | -1.78% | 6.93% | -3.42% | 2.91% | 14.6% | -2.31%
CCC(=O)N1CCc2nc3cc(OC)c(OC)cc3c(=O)n2CC1 | -8.64% | 9.46% | -6.48% | 12.5% | 5.34% | -1.62% | 8.58% | 6.53% | 2.15% | 11.7% | -28.2%
O=C(c1ccncc1)N1C[C@@H]2CC[C@H](C1)N(C(=O)N1CCOCC1)C2 | -0.807% | 2.67% | -4.2% | 3.79% | -4.38% | 4.69% | 15.5% | 10.6% | 6.01% | 13.6% | -5.41%
CC(=O)N1CCCC1c1ccc(C(=O)N2CCOCC2)s1 (configuration not stated) | -6.72% | -2.7% | 2.48% | -7.62% | -4.2% | -2.23% | -0.601% | 26.2% | -2.15% | -3.7% | 4.51%
O=C(O)CCc1cccc(C2CCCN2Cc2ccc(F)c(F)c2)n1 (configuration not stated) | -3.79% | 4.05% | 1.3% | 8.61% | 1.78% | 1.62% | 1.09% | 0.308% | 6.45% | 14.3% | -20.7%
NC(=O)c1ccc(N2CCCCC2)c(NC(=O)c2cc(Br)ccc2F)c1 | -3.67% | 7.79% | 2.61% | 8.24% | 0.295% | -16.6% | 14.8% | 1.93% | 4.3% | 6.17% | 24.8%
c1cc(C2CCCN2Cc2nnnn2C2CC2)cs1 (configuration not stated) | -2.2% | 4.17% | -9.7% | -8.8% | -4.18% | 0% | 21.2% | 0.525% | 6.32% | 10.3% | 2.21%
CS(=O)(=O)c1ccc(CNC(=O)N2CCC(C(N)=O)C2)cc1 (configuration not stated) | -5.24% | 25.3% | -8.85% | 3.98% | 8.78% | -3.04% | 14.2% | 0.909% | 8.37% | 26.6% | -5.74%
Cc1nc(C)c(C(=O)N2CCC(Nc3cccnc3)CC2)s1 | 0.905% | -2.74% | -10.4% | 50.9% | -3.37% | 8.38% | 14.5% | -5.72% | 2.08% | 3.7% | -3.74%
CC(C)c1ncc(CN2CCCC(CO)C2)cn1 (configuration not stated) | -1.56% | 1.35% | 11.1% | 9.9% | -6.32% | 1.16% | 3.59% | -1.15% | 1.07% | 1.3% | -0.548%
O=C(CN1CCNCC1)N1CC[C@@H](c2ccc3ccccc3c2)[C@H](O)C1 | -0.963% | 8% | -4.87% | 12.2% | 0.876% | 2.08% | 14.7% | 10.1% | 7.1% | 13.6% | -3.45%
Cc1ccc(C(=O)NC(CN2CCCC2=O)c2ccccc2)c(=O)[nH]1 (configuration not stated) | -4.18% | 21.9% | -6.93% | 17.4% | 5.88% | 29.6% | 9.23% | 2.33% | 5.38% | 15% | -5.93%
Cc1n[nH]c(C2CN(CC(=O)NCCc3ccsc3)CCO2)n1 (configuration not stated) | -1.63% | 5.48% | -9.76% | 0.305% | -3.13% | -0.455% | 20.2% | 8.08% | 4.3% | 15% | -13.8%
COc1ccc(-c2noc(CNC(C)Cn3cccn3)n2)c(OC)c1 (configuration not stated) | -5.86% | 31.6% | -3.12% | -7.44% | 2.15% | -2.52% | 9.9% | 17.3% | 5.42% | 25.9% | -11.8%
Cc1noc(C)c1CCC(=O)NC(C)c1nnc2n1CCC2 (configuration not stated) | -2.15% | 16.2% | 5.84% | 17.7% | 6.35% | 5.71% | 5.24% | 3.14% | 2.15% | 13.6% | -4.65%
CC(CCc1ccccc1)NC(=O)Nc1cnn(CC(N)=O)c1 (configuration not stated) | -2.21% | 16.5% | -2.88% | 2.1% | -1.74% | -4.52% | 17.8% | 8.25% | 3.12% | 20.2% | -26.2%

Reference: ChEMBL document CHEMBL3988442, “University of Dundee, Small-Polar-MMV Screening Library” (2021)
